# Bioassay records from PubChem.
# Autofluor counter: flagged as autofluorescent in microsphere protease counterscreen. fluorescence intensity (test concentration not listed). 360,000 tested, 3.1% active. compound autofluorescence counterscreen, microsphere flow cytometry; hits give high values; in the data active = fluorescence intensity above about 16000; inconclusive = no clear call, values can overlap the other calls
# SSB-PriA inh: inhibitors of Klebsiella pneumoniae PriA binding to SSB C-terminal tail, primary screen, biochemical, AlphaScreen | PriA–SSB C-terminal tail interaction (Klebsiella pneumoniae) | AlphaScreen SSBct-PriA binding, biotinylated peptide | inhibition, % at 33 µM | 430,000 tested, 0.6% active; in the data active = inhibition mostly above about 37%, no sharp cut-off; inactive = mostly below about 20%;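 note: plate controls were negative control peptide for no effect and reference peptide for full effect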
# BoNT F protease: BoNT/F light chain protease inhibitors, primary screen, biochemical, flow cytometry, MLPCN library; Botulinum neurotoxin type F light chain protease (Clostridium botulinum); Multiplex microsphere protease cleavage assay; inhibition, % at 10 µM; 360,000 tested, 0.22% active; in the data active = inhibition above about 35%, passing the limit was not always enough; inconclusive = no clear call, values can overlap the other calls; note: plate controls were buffer without enzyme for full effect and enzyme alone for no effect
# MazF activator: activators of E. coli MazEF toxin-antitoxin RNase, primary screen, biochemical, fluorescence, uHTS; Endoribonuclease toxin MazF (Escherichia coli (strain K12)), P0AE70; FAM/BHQ RNA-DNA oligo cleavage fluorescence, 5 h; activation, % at 20 µM; 350,000 tested, 0.32% active; in the data active = activation above about 50%
# Anthrax LF inh2: Bacillus anthracis LF protease inhibitors, primary screen, biochemical, multiplex microsphere, MLPCN library. multiplex microsphere protease cleavage assay. inhibition, % at 10 µM. 360,000 tested, 0.12% active. AID 588501, 2011; note: plate controls were buffer without enzyme for full effect and enzyme alone for no effect
# Target sequence (P15917 whole entry, looked up): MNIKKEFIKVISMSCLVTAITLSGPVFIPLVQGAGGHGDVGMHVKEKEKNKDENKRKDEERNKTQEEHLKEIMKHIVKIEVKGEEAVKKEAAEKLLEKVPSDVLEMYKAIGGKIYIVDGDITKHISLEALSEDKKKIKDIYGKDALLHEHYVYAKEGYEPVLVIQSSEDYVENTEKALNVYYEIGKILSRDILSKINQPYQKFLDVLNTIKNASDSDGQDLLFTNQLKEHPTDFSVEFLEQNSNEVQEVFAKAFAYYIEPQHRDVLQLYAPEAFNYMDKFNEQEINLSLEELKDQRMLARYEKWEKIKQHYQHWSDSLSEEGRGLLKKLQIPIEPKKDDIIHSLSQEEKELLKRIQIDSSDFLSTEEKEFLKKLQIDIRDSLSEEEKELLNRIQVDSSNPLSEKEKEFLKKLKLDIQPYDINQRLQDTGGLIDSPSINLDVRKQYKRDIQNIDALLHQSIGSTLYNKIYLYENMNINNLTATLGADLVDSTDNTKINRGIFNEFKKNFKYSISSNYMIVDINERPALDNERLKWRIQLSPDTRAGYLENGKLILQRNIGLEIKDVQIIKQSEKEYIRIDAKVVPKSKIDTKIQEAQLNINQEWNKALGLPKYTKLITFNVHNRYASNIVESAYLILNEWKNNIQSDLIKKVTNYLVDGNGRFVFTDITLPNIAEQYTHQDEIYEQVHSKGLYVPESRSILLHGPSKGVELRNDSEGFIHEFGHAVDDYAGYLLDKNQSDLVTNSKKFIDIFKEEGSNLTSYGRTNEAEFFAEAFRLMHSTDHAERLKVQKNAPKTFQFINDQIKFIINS
# BoNT A protease: BoNT/A light chain protease inhibitors, primary screen, biochemical, flow cytometry, MLPCN library; Botulinum neurotoxin type A light chain protease (Clostridium botulinum A str. ATCC 3502); 360,000 tested, 0.17% active; inhibition, % at 10 µM; AID 588499, 2011; multiplex microsphere protease substrate cleavage; note: plate controls were buffer without enzyme for full effect and enzyme alone for no effect
# BoNTA LC inh 1: BoNT/A light chain protease inhibitors, confirmation, biochemical, flow cytometry, cherry pick 1. shares compounds with BoNT F protease. multiplex microsphere protease assay. inhibition, % at 10 µM. 720 tested, 3% active; in the data active = inhibition above about 32%
# BoNTF LC inh 1: BoNT/F light chain protease inhibitors, confirmation, biochemical, flow cytometry, cherry pick 1; shares compounds with BoNT F protease; multiplex microsphere protease cleavage assay; inhibition, % at 10 µM; 720 tested, under 10 active; AID 602140, 2011; call rule not given here
# Anthrax LF CP1: Bacillus anthracis LF protease inhibitors, confirmation, biochemical, multiplex microsphere, cherry pick 1. shares compounds with BoNT F protease. multiplex microsphere protease cleavage assay. inhibition, % at 10 µM. 720 tested, under 10 active; call rule not given here
# * marks the source's active call; other numbers are inactive results; i = inactive; ? = inconclusive; . = no result given; + = active, no number. The list is not random: actives were taken first. Their share in the collection is about 3.3%. Cut-off read from the data, not from the text of the source, unless noted: active = inhibition above about 30%; inconclusive = no clear call, values can overlap the other calls; inactive = below that.
SMILES,Autofluor counter,SSB-PriA inh,BoNT F protease,MazF activator,Anthrax LF inh2,BoNT A protease,BoNTA LC inh 1,BoNTF LC inh 1,Anthrax LF CP1
O=C(C1CC(=O)N(c2ccc(F)cc2)C1)N1CCN(c2ccc(F)cc2)CC1 (centres undefined),4604,-18.4,-5.9,5.3,5.6,-2.2,.,.,.
CCc1c(C(=O)NC2CCCc3ccccc32)[nH]c(C)c1C(C)=O (centres undefined),5320,5.2,4.6,3.9,-1.8,3.1,.,.,.
COCc1cc(CN2CCCC(C(=O)c3cccc(C(F)(F)F)c3)C2)ccc1OC (centres undefined),3106,-15.9,43.4*,-3.1,-1.7,4.2,-2.2,-0.5,-3.4
CCOc1ccccc1NC(=O)c1ccc(S(=O)(=O)N(C)C)cc1,?,-20.5,4.0,1.9,38.6*,0.5,0.0,-4.0,-1.2
COc1cc(NC(=O)c2c(OC)cccc2OC)ccc1NC(=O)c1cc2ccccc2o1,3480,-5.2,-38.8,-1.1,32.0*,-2.4,0.9,-1.4,-0.2
Cc1ccc2nc(N(Cc3ccccc3)c3ccccc3)nc(-c3ccccc3)c2c1,.,-26.0,.,.,.,.,.,.,.
COc1ccc(C(=O)NCC(O)(c2ccccc2)C(F)(F)F)cc1F (centres undefined),.,-6.0,.,.,.,.,.,.,.
COCCNC(=O)CSc1nc2ccc(N3CCOCC3)cc2c(=O)n1Cc1ccc(OC)cc1,4256,-6.4,10.6,6.5,-1.3,1.5,.,.,.
Cc1onc(-c2ccccc2)c1C(=O)N1CCCN2C(=O)c3ccccc3C21 (centres undefined),5529,7.0,1.0,0.5,-3.0,-0.5,1.0,-0.7,1.8
O=C(O)c1ccc(NS(=O)(=O)c2ccc(Cl)c(C(=O)Nc3ccccc3)c2)cc1,3179,-21.5,?,4.1,14.7,-0.5,0.4,0.2,1.3
Cc1nnc(N(C(=O)c2cnccn2)c2ccccc2)s1,3628,0.1,32.7,-5.7,-5.1,-0.4,0.4,-1.3,2.3
CC(=NNC(=O)c1ccc(C(C)(C)C)cc1)c1ccccn1,.,34.6,.,.,.,.,.,.,.
CN(CCOc1ccccc1)C(=O)c1cc([N+](=O)[O-])cc([N+](=O)[O-])c1,4483,19.7,42.3*,-4.1,1.8,4.6,-0.7,-9.9,-2.2
CCc1ccccc1NC(=O)CSc1nccn(-c2ccc(F)cc2)c1=O,.,-8.0,.,.,.,.,.,.,.
Cc1ccc(NS(=O)(=O)c2ccc(Cl)c(C(=O)Nc3cccc(C(=O)O)c3)c2)cc1,4199,-16.1,?,4.3,-3.7,-2.8,-0.9,-3.2,-2.5
CC(C)c1ccc(OCC(=O)Nc2ccncc2)cc1,3498,-1.5,42.8*,4.3,14.8,1.1,-1.5,-1.4,4.9
COc1cc(OC)cc(C(=O)NN2CCOCC2)c1,4663,-12.7,-8.8,1.4,-4.8,-0.8,.,.,.
CSc1ccc(/C=N/Nc2ccc(S(=O)(=O)Nc3ccccc3C(=O)O)cc2[N+](=O)[O-])cc1,.,i,.,.,.,.,.,.,.
O=C(COc1ccc(S(=O)(=O)NCc2ccccc2)cc1Cl)NCc1ccccn1,2862,-13.2,68.3*,5.5,21.5,12.6,1.7,-3.5,-1.4
Cc1cc(NS(=O)(=O)c2ccc(NC(=O)Cn3nc(-c4ccco4)ccc3=O)cc2)nc(C)n1,.,-20.0,.,.,.,.,.,.,.
CCSc1ccccc1C(=O)NCCc1nc(-c2cccs2)cn1C,.,-19.0,.,.,.,.,.,.,.
Cn1c(SCCC#N)nnc1-c1ccc(F)cc1,4007,.,-2.1,.,3.7,-0.7,.,.,.
CCCCN(CC)CCNS(=O)(=O)c1ccc2c(c1)oc(=O)n2C,15823,-6.6,0.0,6.4,1.6,1.8,.,.,.
COc1cc(NC(=O)CCn2c(=O)[nH]c3ccsc3c2=O)cc(OC)c1,4712,1.4,40.7*,-3.1,3.5,4.3,0.1,-3.3,-4.3
O=C(Nc1ccccc1C(=O)O)c1cc(S(=O)(=O)Nc2ccccc2)ccc1Cl,4097,-8.7,?,-2.8,-5.8,2.9,-0.3,-4.6,1.1
SMILES,Autofluor counter,SSB-PriA inh,BoNT F protease,MazF activator,Anthrax LF inh2,BoNT A protease,BoNTA LC inh 1,BoNTF LC inh 1,Anthrax LF CP1
CCn1c(=O)n(CC)c2cc(S(N)(=O)=O)c(C)cc21,7485,6.5,44.0*,11.4,7.1,8.2,0.6,-3.3,-2.6
Cc1ccc(-n2ncc3c(N4CCN(c5ccccc5F)CC4)ncnc32)c(C)c1,.,-12.0,.,.,.,.,.,.,.
COc1ccccc1N1CCN(CCNC(=O)c2c(C)cc(C)cc2C)CC1,.,-9.0,.,.,.,.,.,.,.
Cc1cc(C)c2c(c1)sc(=NC(=O)Cc1ccc(C)c(C)c1)n2C,.,20.0,.,.,.,.,.,.,.
O=C(Oc1c(-c2ccccc2)c(=O)n2c3c(cccc13)CC2)c1ccc(F)cc1,4267,-6.2,?,8.8,36.9*,?,2.2,2.2,1.7
Cc1cccc(N(CC(=O)N2CCCCCC2)S(C)(=O)=O)c1C,3213,-10.7,36.3*,5.5,-23.7,-2.1,0.5,2.0,6.2
Cc1ccc(S(=O)(=O)NC[C@](C)(O)c2ccccc2)cc1C,.,-9.0,.,.,.,.,.,.,.
Cc1ccc(C(=O)Nc2ccc(O)cc2C(=O)O)cc1,8453,-4.7,33.4,4.4,1.8,3.7,3.1,0.9,-4.0
CC(C)NC(=O)[C@H]1N2C(=O)c3ccccc3C2SC1(C)C (some centres undefined),3866,4.1,35.6*,7.1,4.3,3.9,0.0,-2.9,-2.7
O=C(NC1CCC(Oc2cnccn2)CC1)c1cc2ccccc2[nH]1 (centres undefined),.,-10.0,.,.,.,.,.,.,.
O=C1CNCc2[nH]c3ccccc3c2N1c1ccccc1,9946,16.1,-7.9,-2.4,21.1,33.2*,0.4,-9.8,-3.3
C=CCn1cnc2c(oc3ccccc32)c1=O,3046,-5.7,7.0,6.2,35.1*,3.2,-2.5,-3.4,-2.6
Cc1cc(C)n(-c2nc3ccccc3nc2N2CCN(S(=O)(=O)c3ccc4ccccc4c3)CC2)n1,9467,-14.0,20.5,-6.1,24.6,34.2*,12.3,-3.1,5.6
CCOc1ccccc1Nc1nc(-c2sc(C)nc2C)cs1,4650,8.3,40.6*,-2.9,1.8,6.7,0.0,-0.8,-3.7
CCOc1ccc(NC(=O)N2CCN(c3ccc4nnc(C5CC5)n4n3)CC2)cc1,.,-8.0,.,.,.,.,.,.,.
CC(=O)c1cccc(NS(=O)(=O)c2ccc3c(c2)oc(=O)n3C)c1,11967,-1.8,-8.4,-4.5,1.9,-2.9,.,.,.
